Assay results: PubChem BioAssay AID1159580 (chemical genetic matrix, 2015)
Values joined by “and” are separate entries in the source; they are usually repeats but may differ in a detail not shown here. Identical values can stand only once. Among all 5,500 compounds or so, about 2,000 (36%) were called active. Another 18% or so got no clear call; they are omitted. No stated cut-off is given here; in the data, active means normalized growth mostly below about 0.91 (no sharp cut-off); inconclusive means no clear call, values can overlap the other calls; inactive means mostly above about 0.92. Some of the results follow.

Assay: chemical genetic growth profiling, strain panel (AID 1159580);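 further: tested at 20 µM; growth read once vehicle control cultures reached saturation at 30 °C; 1 = growth at the plate median or of vehicle wells; lower values mean less growth of the strain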
Settings: S. cerevisiae deletion strains, growth OD

Measured: normalized growth

CC(C)NCC(O)c1ccc(O)c(O)c1 (stereo not given)
inactive: locus YAL013W, strain DEP1, active compounds read low 1.01 | locus YAL021C, strain ccr4, active compounds read low 0.994 | locus YAL026C, strain drs2, active compounds read low 0.994 | locus YAL030W, strain snc1, active compounds read low 0.996 | locus YAL040C, strain CLN3, active compounds read low 1 and 1.06 | locus YBL061C, strain skt5, active compounds read low 0.99 | locus YBR009C, strain hhf1, active compounds read low 0.995 | locus YBR021W, strain FUR4, active compounds read low 1.01 | locus YBR023C, strain chs3, active compounds read low 0.982 | locus YBR171W, strain sec66, active compounds read low 0.979 | locus YBR229C, strain ROT2, active compounds read low 1.02 | locus YBR231C, strain swc5, active compounds read low 0.997 | locus YBR279W, strain paf1, active compounds read low 0.973 | locus YCL011C, strain gbp2, active compounds read low 0.978 | locus YCL016C, strain dcc1, active compounds read low 0.951 | locus YCL029C, strain bik1, active compounds read low 1 | locus YCL061C, strain MRC1 (second series), active compounds read low 0.995 and 0.99 | locus YCL061C, strain MRC1, active compounds read low 0.985 | locus YCL069W, strain vba3, active compounds read low 1 | locus YCR088W, strain abp1, active compounds read low 0.99 | locus YDL005C, strain med2, active compounds read low 0.997 | locus YDL035C, strain GPR1, active compounds read low 1.02 | locus YDL040C, strain nat1, active compounds read low 1.01 | locus YDL074C, strain BRE1, active compounds read low 1.03 | locus YDL101C, strain DUN1, active compounds read low 1.01 | locus YDL185W, strain tfp1, active compounds read low 0.984 | locus YDL192W, strain arf1, active compounds read low 1 | locus YDR001C, strain nth1, active compounds read low 0.992 | locus YDR069C, strain doa4, active compounds read low 1.02 | locus YDR101C, strain arx1, active compounds read low 1.02 | locus YDR137W, strain rgp1, active compounds read low 1 | locus YDR150W, strain NUM1, active compounds read low 1.02 and 0.999 | locus YDR159W, strain sac3, active compounds read low 1.01 | locus YDR162C, strain NBP2, active compounds read low 1 | locus YDR195W, strain ref2 0.992 | locus YDR297W, strain sur2, active compounds read low 0.99 | locus YDR318W, strain mcm21, active compounds read low 0.996 | locus YDR334W, strain swr1, active compounds read low 0.982 | locus YDR335W, strain msn5, active compounds read low 0.992 | locus YDR363W, strain ESC2, active compounds read low 1.02 and 0.978 | locus YDR388W, active compounds read low 0.994 | locus YDR392W, strain spt3, active compounds read low 0.912 | locus YDR502C, strain sam2, active compounds read low 0.999 | locus YEL003W, strain gim4, active compounds read low 1.01 | locus YEL037C, strain rad23, active compounds read low 0.993 | locus YEL061C, strain CIN8 (second series), active compounds read low 0.994 | locus YEL061C, strain CIN8, active compounds read low 1.01 | locus YER002W, strain NOP16, active compounds read low 0.997 and 0.956 | locus YER015W, strain faa2, active compounds read low 0.995 | locus YER016W, strain bim1, active compounds read low 1.01 | locus YER110C, active compounds read low 0.997 | locus YER111C, strain swi4, active compounds read low 0.985 | locus YER155C, strain BEM2 (second series), active compounds read low 0.989 | locus YER155C, strain BEM2, active compounds read low 1.01 | locus YER167W, strain BCK2, active compounds read low 0.992 | locus YFR010W, strain ubp6, active compounds read low 0.992 | locus YGL078C, strain dbp3, active compounds read low 0.995 | locus YGL086W, strain mad1, active compounds read low 0.994 | locus YGL167C, strain pmr1, active compounds read low 0.989 | locus YGL173C, strain kem1, active compounds read low 0.999 | locus YGL227W, strain vid30, active compounds read low 0.99 | locus YGL240W, strain doc1, active compounds read low 0.982 | locus YGL248W, strain PDE1, active compounds read low 1.01 | locus YGL253W, strain hxk2, active compounds read low 0.999 | locus YGR078C, strain PAC10, active compounds read low 1.02 and 0.98 | locus YGR135W, strain pre9, active compounds read low 0.993 | locus YGR229C, strain SMI1, active compounds read low 1.01 | locus YGR252W, strain gcn5, active compounds read low 0.936 | locus YHR013C, strain ard1, active compounds read low 0.976 | locus YHR027C, strain rpn1, active compounds read low 0.997 | locus YHR030C, strain SLT2, active compounds read low 1.01 and 0.977 | locus YHR079C, strain IRE1 (second series), active compounds read low 1 | locus YHR079C, strain IRE1, active compounds read low 0.993 | locus YHR094C, strain hxt1, active compounds read low 0.987 | locus YHR129C, strain ARP1, active compounds read low 1.01 | locus YHR142W, strain chs7, active compounds read low 0.965 | locus YHR200W, strain rpn10, active compounds read low 1 | locus YIL066C, strain RNR3, active compounds read low 1.01 | locus YIL073C, strain SPO22, active compounds read low 1.05 | locus YIL125W, strain kgd1, active compounds read low 0.99 | locus YIR030C, strain dcg1, active compounds read low 1.01 | locus YJL092W, strain hpr5, active compounds read low 0.985 | locus YJL095W, strain BCK1 (second series), active compounds read low 0.995 | locus YJL095W, strain BCK1, active compounds read low 1.03 and 0.991 | locus YJL115W, strain asf1, active compounds read low 0.995 | locus YJL129C, strain trk1, active compounds read low 0.979 | locus YJL134W, strain LCB3, active compounds read low 1.02 | locus YJL154C, strain vps35, active compounds read low 0.995 | locus YJL164C, strain tpk1, active compounds read low 0.998 | locus YJL166W, strain qcr8, active compounds read low 0.972 | locus YJL168C, strain set2, active compounds read low 0.984 | locus YJL187C, strain SWE1 (second series), active compounds read low 1.01 | locus YJL187C, strain SWE1, active compounds read low 1 | locus YJR043C, strain POL32, active compounds read low 1.01 | locus YJR066W, strain TOR1, active compounds read low 0.944
